This note sets out measurements from PubChem BioAssay.

The term viability denotes a per cent measure of how many cells are alive, often set against a control.

Where “and” joins values, the source holds several entries; their conditions need not be identical. Equal entries are not always repeated. Results filed as inconclusive are left out. Calls of active or inactive are those of the source. Unless noted, the limit is not given here; nearly all actives have AC50 up to about 26 µM.

The nature of assay [1]: Wnt pathway potentiators raising nuclear beta-catenin – imaging, WNT3A-conditioned medium, mouse C2C12, NPC library, primary screen (AID 1117326; in the data active = nuclear beta-catenin stimulation mostly above about 4.2%, no sharp cut-off; inactive = mostly below about 10%). The settings on record: stronger effect = higher value.
Assay [2] can be described thus: stimulators of insulin release from INS-1E, primary screen, cell-based, 5 mM glucose, NPC library (AID 1117329;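 active = compound raises insulin release from rat beta cells at 5 mM glucose, no numeric limit stated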). As to conditions: rat INS-1E insulin secretion, at 10 µM, stronger effect = higher value.
Assay [3] is described as follows: growth inhibition of GSK3B-pretreated HCT116 cells – cell-based, CellTiter-Glo, 0.2 to 20 µM (AID 1117336;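 active = compounds lowering colon cancer cell viability after pretreatment blocking the GSK3B kinase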). The settings on record: HCT116 viability after GSK3B inhibitor, at 20 µM, stronger effect = higher value. In general terms: ATP-based viability assays read luminescence as a measure of living cells.
The nature of assay [4]: inhibition of endothelial tube formation, primary screen, imaging, VEGF stimulated, CD31 staining, tube area, NPC library (AID 1117340;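 active = compound that reduces growth-factor-driven endothelial tube area in a mixed cell culture, no cutoff stated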). As to conditions: VEGF-stimulated ADSC/ECFC co-culture, at 10 µM, stronger effect = higher value.
A short description of assay [5]: GLP1 release stimulators, primary, NCI-H716, NPC library (AID 1117341;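 active = compound raises GLP1 secretion from the human gut endocrine cells, with no numeric limit stated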). As to conditions: NCI-H716 cells, at 10 µM, stronger effect = higher value.
Assay [6] is described as follows: HCT116 colon cancer cell growth inhibition, primary screen, CellTiter-Glo luminescence, NPC library (AID 1117342;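 active = compounds that lower survival of HCT116 colon cancer cells in the luminescence readout, no numeric limit stated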). The settings on record: at 20 µM (top of the series).
Assay [7] can be described thus: reduced SW480 viability measured with CellTiter-Glo, NPC library, primary (AID 1117343;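 active = compounds that lower viability of the colon cancer cells in the luminescence readout, with no numeric limit stated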). The settings on record: CellTiter-Glo luminescence; at 20 µM (top of the series) unless noted.
Assay [8] in a line: NPC library primary testing for decreased DLD-1 cell viability via CellTiter-Glo (AID 1117346;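 active = compounds that lower survival of DLD-1 colon cancer cells in the luminescence readout, no cutoff given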). The settings on record: DLD-1 viability, CellTiter-Glo luminescence; at 20 µM (top of the series).
Assay [9] can be described thus: viability loss in pontine glioma line – cell-based, SU-DIPG-IV, MIPE4.0, CellTiter-Glo, qHTS, dose response (AID 1347063; cut-off not given, nearly all actives have AC50 up to about 30 µM;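 also: compound exposure lasted 48 hours before the viability readout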). As to conditions: CellTiter-Glo ATP luminescence.
A short description of assay [10]: viability loss in pontine glioma line – cell-based, SU-DIPG-XXV, MIPE5.0, CellTiter-Glo, qHTS, dose response (AID 1347065).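 Also: cells exposed to compound for 48 hours before ATP readout.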 As to conditions: CellTiter-Glo ATP luminescence.
A short description of assay [11]: growth inhibition of DIPG cells – cell-based, MIPE4.0 library, CellTiter-Glo luminescence, qHTS (AID 1347066; cut-off not given, nearly all actives have AC50 up to about 30 µM;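 also: cells exposed to compound for 48 hours before readout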). The settings on record: SU-DIPG-VI viability, CellTiter-Glo ATP luminescence.
The nature of assay [12]: JHH-DIPG-1 glioma cell viability, MIPE5.0 library, CellTiter-Glo luminescence, qHTS (AID 1347067).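 Also: cells exposed to compound for 48 hours before readout.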 As to conditions: JHH-DIPG-1 glioma viability, CellTiter-Glo ATP luminescence.
Assay [13] in a line: growth inhibition of DIPG cells – cell-based, MIPE5.0 library, qHTS (AID 1347068; cut-off not given, nearly all actives have IC50 up to about 30 µM). The settings on record: SU-DIPG-XXV viability. On the technique in general: Quantitative high-throughput screening tests each substance at several concentrations.
Assay [14] can be described thus: viability loss with induced miR-34 in A549 – imaging, A549 dox-inducible miR-34, nuclei and caspase counts, primary screen (AID 1347080;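 active = compounds whose cell count with miR-34 switched on is under 0.7 times the count with it off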). As to conditions: A549 miR-34 inducible, Hoechst nuclei count, 48 h.
Assay [15] in a line: blockers of cellular phospholipid synthesis – cell-based, LOPAC library, screen 4, primary screen (AID 1347384; call rule not given here). As to conditions: animal cells, phospholipid biosynthesis inhibition screen; at 10 µM.
The nature of assay [16]: galactose survival enhancers in mitochondrial complex I cybrids – cell-based, galactose medium, ATP luminescence, primary screen (AID 1645843;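 active = z-score of at least 1.8 in each of two replicates, scored against plate mean and spread of sample wells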;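 also: positive z means more ATP and so rescue of galactose-driven cybrid death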). As to conditions: complex I mutant cybrid cells, 72 h, stronger effect = higher value.
The nature of assay [17]: viability loss in pontine glioma line – cell-based, JHH-DIPG-1, MIPE4.0, CellTiter-Glo, qHTS, dose response (AID 1347062; cut-off not given, nearly all actives have AC50 up to about 27 µM). As to conditions: JHH-DIPG-1 viability, CellTiter-Glo ATP luminescence.
Assay [18] is described as follows: MELAS cybrid and Rieske KO viability enhancers – cell-based, MELAS cybrids, Rieske KO mouse fibroblasts, CellTiter-Glo, primary screen (AID 1508586;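 active = mean z-score across replicates of 1.96 or higher in either the MELAS or the Rieske mutant cell line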;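 also: z relative to plate mean and SD of compound and empty wells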). The settings on record: low glucose.
Assay [19] can be described thus: P. berghei load reduction in hepatocytes – cell-based, HepG2, luciferase luminescence, HepG2 viability, primary screen (AID 624349; in the data active = parasite load remaining mostly below about 12%, no sharp cut-off; inactive = mostly above about 10%;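 also: 100% = mean of DMSO negative control wells on the same plate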). As to conditions: P. berghei liver stage in HepG2, luciferase luminescence, concentration not given here; parasite load remaining: stronger effect = lower value; viability: measured here: HepG2 viability without parasites.
The mark [20] stands for this setting: stronger effect = lower value, cell number ratio, induced over uninduced.
The mark [21] stands for this setting: measured here: relative caspase fold change +Dox/-Dox.
Where [22] appears, read: measured here: total cells with miR-34 induction, stronger effect = lower value.
Where [23] appears, read: measured here: total cells without miR-34 induction.
Where [24] appears, read: MELAS cybrid survival, CellTiter-Glo 48 h, stronger effect = higher value.
Setting [25] is: Rieske KO mouse fibroblast survival, CellTiter-Glo 72 h.

On to `N[C@@H](Cc1c[nH]c2ccc(O)cc12)C(=O)O`, for which the nuclear beta-catenin stimulation is 1.6% (inactive) in [1] (at 10 µM) and 3.9% in assay [1] (stimulation, at 2 µM). Moreover, the insulin secretion stimulation in assay [2] is 2.1% (inactive). Moreover, in assay [3], the viability decrease was -0.3% (inactive). The tube area decrease in assay [4] is 1.7% (inactive). Moreover, in [5], the GLP1 secretion stimulation is 3.1% (inactive). Also, in [6], the inhibition of viability was 2.5% (inactive). Further, the viability decrease (inhibition) is -17.1% (inactive) in [7] and -5.7% (inactive) in assay [8]. The outcome in [9], in assay [10], in assay [11], in assay [12], in assay [13] and in assay [15] was inactive. In addition, the fold change in assay [14] (setting [20]) was 1.04 (inactive); in [14] (setting [21]), 0.787. The cell count in [14] (setting [22]) turned out to be 10300; in assay [14] (setting [23]) it was 9860. Moreover, the z-score in assay [16] was 0.37 (inactive).

Regarding `CC(=O)N[C@H]1[C@H]([C@H](O)[C@H](O)CO)OC(C(=O)O)=C[C@@H]1N=C(N)N`, the nuclear beta-catenin stimulation in assay [1] (at 10 µM) is 0.9% (inactive); in assay [1] (stimulation, at 2 µM), 0.5%. For the same compound, the insulin secretion stimulation in assay [2] is -2.6% (inactive). Moreover, in assay [3], the viability decrease was -14.4% (inactive). The tube area decrease in assay [4] is 7.8% (inactive). Besides, in [5], the GLP1 secretion stimulation was -2.9% (inactive). In addition, in assay [6], the inhibition of viability was -2.4% (inactive). The results for the viability decrease (inhibition) in assay [7] and in assay [8] were 19.9% (inactive) and 2.95% (inactive), respectively. The result in [17], in [9] and in assay [11] was inactive.

Regarding `NCCCC(N)(C(=O)O)C(F)F` (stereo not drawn), the nuclear beta-catenin stimulation in assay [1] (at 10 µM) is -0.1% (inactive); in assay [1] (stimulation, at 2 µM) it was -0.3%. Moreover, the insulin secretion stimulation in assay [2] is -2.2% (inactive). In addition, in assay [3], the viability decrease is 6.2% (inactive). Besides, the tube area decrease in [4] was -6.3% (inactive). In addition, the GLP1 secretion stimulation in assay [5] was 2.8% (inactive). Moreover, the inhibition of viability in [6] was 12.2% (inactive). The viability decrease (inhibition) in assay [7] was 65.3% (active); in assay [8], 36% (inactive). Also, the call in assay [17], in [9], in assay [10], in assay [12], in assay [13] and in assay [15] was inactive. Besides, the fold change in assay [14] (setting [20]) is 1.13 (inactive); in [14] (setting [21]) it was 0.834. For the same compound, the cell count in assay [14] (setting [22]) came to 8420; in assay [14] (setting [23]), 7470. The z-score in [16] was 0.11 (inactive).

Turning to `Cc1nnc(C(=O)NC(C)(C)c2nc(C(=O)NCc3ccc(F)cc3)c(O)c(=O)n2C)o1`, the nuclear beta-catenin stimulation in assay [1] (at 10 µM) was -0.2% (inactive); in assay [1] (stimulation, at 2 µM), 0.5%. In assay [2], the insulin secretion stimulation was 2.5% (inactive). Further, the viability decrease in [3] is -5.9% (inactive). Besides, the tube area decrease in [4] was 13.9% (inactive). In assay [5], the GLP1 secretion stimulation is -0.3% (inactive). Further, the inhibition of viability in assay [6] was 1% (inactive). In addition, the viability decrease (inhibition) in [7] is 31.6% (inactive); in [8], 6.7% (inactive). Also, the compound was called inactive in [9], in assay [10], in [11] and in assay [13]. The fold change in assay [14] (setting [20]) was 0.902 (inactive); in assay [14] (setting [21]), 1.04. Also, the cell count in [14] (setting [22]) stood at 7710; in assay [14] (setting [23]) it was 8560. The z-score in [18] (setting [24]) was -0.159 (inactive); in assay [18] (setting [25]) it was -0.0651.

Turning to `Cc1ccc(C(=O)c2cc(O)c(O)c([N+](=O)[O-])c2)cc1`, in [19], the parasite load remaining was 26.1% (inactive). The viability in [19] came to 97%. Further, the nuclear beta-catenin stimulation in [1] (at 10 µM) was 5.2% (inactive); in assay [1] (stimulation, at 2 µM), 1.2%. Further, the insulin secretion stimulation in assay [2] was -0.8% (inactive). The viability decrease in assay [3] is 43.7% (active). Moreover, the tube area decrease in [4] is 39.4% (inactive). Also, in assay [5], the GLP1 secretion stimulation was -3.6% (inactive). The inhibition of viability in assay [6] is 55.5% (active). Besides, the viability decrease (inhibition) in assay [7] was 84.4% (active); in assay [8], 67.5% (active). Besides, the outcome in assay [17], in [10], in assay [12] and in assay [13] was inactive. The fold change in assay [14] (setting [20]) was 0.985 (inactive) and 0.843 (inactive); in [14] (setting [21]) it was 0.594 and 0.464. The cell count in assay [14] (setting [22]) is 8860 and 9320; in assay [14] (setting [23]) it was 8990 and 11100. The z-score in [18] (setting [24]) is -0.224 (inactive) and 0.125 (inactive) and 0.577 (inactive); in [18] (setting [25]), -0.152 and -0.0292 and 1.07; in [16] it was -0.715 (inactive).
